Some test systems named below: SR leukemia; RPMI-8226 leukemia; OVCAR-8 ovarian; OVCAR-5 ovarian; OVCAR-4 ovarian; SK-OV-3 ovarian; IGROV1 ovarian; OVCAR-3 ovarian; HS 578T breast; NCI/ADR-RES ovarian; T-47D breast; BT-549 breast; MDA-MB-435 melanoma; SW-620 colon; MCF7 breast; HCT-116 colon; HCC-2998 colon; KM12 colon.
Common to all, as to assay: NCI-60 one-dose screen, 48 h (100 = growth as untreated, 0 = no growth, -100 = all killed)
What all share (conditions): 10 µM unless noted

This is part of a sample that, as a whole, favours compounds with a hit. Of some 83,000 tested, about 20% had one in any assay.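 Activity criterion: percent growth below 10, measured after cells in 96-well plates were exposed to a single compound concentration for 48 hours.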 A number with no mark means an inactive call. Active and inactive are the calls of the source.

Consider `Cc1nn(-c2ccc(Cl)cc2)c(C)c1N=Nc1ccc2oc(=O)ccc2c1`, for which the growth in the assay on SR leukemia was 67.1%; with RPMI-8226 leukemia, 72.3%; in the assay on OVCAR-8 ovarian it was 56.9%; in the assay on OVCAR-5 ovarian it was 104%; in the assay on OVCAR-4 ovarian, 34.4%; in the assay on SK-OV-3 ovarian it was 114%. In addition, the growth was 80.9% in the assay with IGROV1 ovarian; 104% in the assay on OVCAR-3 ovarian; 75.9% in the assay with HS 578T breast; 69.5% in the assay on NCI/ADR-RES ovarian; 45.9% with T-47D breast; 101% in the assay on BT-549 breast. For the same molecule, the growth in the assay with MDA-MB-435 melanoma was 85.4%; in the assay with SW-620 colon, 94%; in the assay on MCF7 breast, 78.7%; with HCT-116 colon it was 66.5%; with HCC-2998 colon, 105%; in the assay with KM12 colon, 90.3%.

Take `O=C(/C=C1\C=CN(CCCCCCF)c2ccccc21)n1ccc2ccccc21`: the growth with SR leukemia is 85.8%; in the assay on RPMI-8226 leukemia, 74.7%; with OVCAR-8 ovarian it was 101%; in the assay on OVCAR-5 ovarian, 99.3%; in the assay with OVCAR-4 ovarian it was 81.9%; with SK-OV-3 ovarian, 98.8%. In addition, the growth with IGROV1 ovarian is 67.6%; in the assay with OVCAR-3 ovarian it was 100%; in the assay with HS 578T breast, 96.7%; in the assay on NCI/ADR-RES ovarian it was 105%; in the assay with T-47D breast it was 82%; with BT-549 breast, 103%. In addition, the growth in the assay on MDA-MB-435 melanoma is 108%; with SW-620 colon it was 104%; in the assay on MCF7 breast it was 88.4%; with HCT-116 colon it was 84.8%; in the assay on HCC-2998 colon, 107%; in the assay on KM12 colon, 100%.

As for `CCN(CC)c1ccc2cc(C(=O)NCCOCCOCCOCCn3cc(CCC(=O)Nc4ccc(C(=O)c5ccc(NC(=O)OC(C)(C)C)cc5)cc4)nn3)c(=O)oc2c1`, the growth in the assay with SR leukemia is 44%; in the assay with RPMI-8226 leukemia it was 16.2%; in the assay on OVCAR-8 ovarian, 17.4%; with OVCAR-5 ovarian it was 99.8%; with OVCAR-4 ovarian, 33.5%; with SK-OV-3 ovarian, 98.3%. The growth is 41.1% in the assay with IGROV1 ovarian; 44.6% in the assay with OVCAR-3 ovarian; 83.7% with HS 578T breast; 88.3% in the assay with NCI/ADR-RES ovarian; -8.51% (active) with T-47D breast; 26.4% with BT-549 breast. Moreover, the growth in the assay with MDA-MB-435 melanoma is 62.4%; in the assay on SW-620 colon, 82.1%; in the assay on MCF7 breast, 44.1%; with HCT-116 colon, 36.3%; in the assay on HCC-2998 colon, 96.8%; in the assay on KM12 colon, 36.6%.

Regarding `COc1ccc(Cn2cc3c(c2-c2cc(OC)c(OC)c(OC)c2)CCCc2cnoc2-3)cc1`, the growth was 13.4% in the assay with SR leukemia; 23.4% in the assay on RPMI-8226 leukemia; 43% in the assay with OVCAR-8 ovarian; 34.9% in the assay with OVCAR-5 ovarian; 62.3% with OVCAR-4 ovarian; 58% with SK-OV-3 ovarian. Further, the growth in the assay on IGROV1 ovarian is 22.1%; in the assay with OVCAR-3 ovarian, 4.45% (active); in the assay with HS 578T breast, 22.1%; in the assay with NCI/ADR-RES ovarian it was 15.5%; with T-47D breast, 39.1%; with BT-549 breast it was 63.3%. Also, the growth with MDA-MB-435 melanoma was -48.2% (active); in the assay on SW-620 colon it was 25.6%; with MCF7 breast it was 11.5%; with HCT-116 colon it was 19%; in the assay with HCC-2998 colon it was 32.4%; with KM12 colon, 29%.

For the molecule `CN1C(=O)N(C)C2C1NN=c1s/c(=C\c3ccccn3)c(=O)n12` (stereo not drawn), the growth in the assay on SR leukemia was 114%; with RPMI-8226 leukemia, 101%; in the assay on OVCAR-8 ovarian, 101%; with OVCAR-5 ovarian it was 109%; with OVCAR-4 ovarian it was 105%; in the assay with SK-OV-3 ovarian, 110%. Moreover, the growth in the assay with IGROV1 ovarian was 102%; with OVCAR-3 ovarian it was 115%; in the assay with HS 578T breast, 104%; in the assay with NCI/ADR-RES ovarian it was 96.7%; in the assay with T-47D breast, 108%; in the assay on BT-549 breast, 99.2%. Besides, the growth is 88.5% with MDA-MB-435 melanoma; 99.3% with SW-620 colon; 91.9% in the assay on MCF7 breast; 108% in the assay on HCT-116 colon; 104% in the assay on HCC-2998 colon; 91.6% in the assay on KM12 colon.

`O=C(Nc1cc(F)cc2cccnc12)c1cnc(N2CCOCC2)cn1`: the growth in the assay on SR leukemia is 38.5%; in the assay with RPMI-8226 leukemia, 70.5%; in the assay on OVCAR-8 ovarian it was 79.4%; in the assay with OVCAR-5 ovarian it was 65.6%; with OVCAR-4 ovarian, 17.9%; in the assay on SK-OV-3 ovarian it was 95.2%. Moreover, the growth in the assay on IGROV1 ovarian was 25.5%; with OVCAR-3 ovarian, 9.55% (active); with HS 578T breast it was 98.3%; with NCI/ADR-RES ovarian, 78.2%; in the assay with T-47D breast, 23.9%; with BT-549 breast, 72.4%. Further, the growth was 90.9% in the assay with MDA-MB-435 melanoma; 51.3% in the assay on SW-620 colon; 2.58% (active) with MCF7 breast; 9.63% (active) in the assay on HCT-116 colon; 107% with HCC-2998 colon; 99.1% with KM12 colon.

Regarding `CN(C)CCn1c2ccc(N)cc2c2nc3ccccc3nc21`, the growth in the assay with SR leukemia was 33.3%; in the assay on RPMI-8226 leukemia it was 24.6%; with OVCAR-8 ovarian, 35.7%; in the assay on OVCAR-5 ovarian it was 41%; with OVCAR-4 ovarian, 53.5%; with SK-OV-3 ovarian, 37.4%. In addition, the growth with IGROV1 ovarian was 23.2%; with OVCAR-3 ovarian, 37%; in the assay with HS 578T breast, 76.2%; in the assay on NCI/ADR-RES ovarian it was 28.1%; in the assay with T-47D breast it was 36.4%; in the assay with BT-549 breast it was 85.5%. Further, the growth in the assay on MDA-MB-435 melanoma was 38.4%; in the assay with SW-620 colon it was 17.1%; in the assay on MCF7 breast, 9.61% (active); in the assay on HCT-116 colon, 11.3%; in the assay on HCC-2998 colon, 45.9%; in the assay on KM12 colon, 38.5%.

On to `C#Cc1ccc(NC(=O)c2ccc(/C=C/C(=O)c3nccn3C)cc2)c(F)c1`, for which the growth with SR leukemia is 8.09% (active); with RPMI-8226 leukemia, -5.69% (active); in the assay with OVCAR-8 ovarian, 21.4%; with OVCAR-5 ovarian it was 40.7%; in the assay on OVCAR-4 ovarian, 42.3%; with SK-OV-3 ovarian, 65.3%. In addition, the growth with IGROV1 ovarian is 23.9%; in the assay with OVCAR-3 ovarian, 12.6%; in the assay on HS 578T breast it was 51.4%; in the assay on NCI/ADR-RES ovarian it was 10.8%; in the assay with T-47D breast, 14.6%; with BT-549 breast, 40.2%. Also, the growth in the assay with MDA-MB-435 melanoma was 27.9%; with SW-620 colon, 18.9%; in the assay on MCF7 breast, 11%; in the assay on HCT-116 colon it was 18%; in the assay with KM12 colon it was 23.5%.

The values above are taken from PubChem BioAssay (NCI).
